# Assay outcomes as filed in PubChem BioAssay.
# D2 ag-1 – Beta-Arrestin HTS for Positive Allosteric Modulators of the Human D2 Dopamine Receptor: Agonists | 360,000 compounds, 0.084% hits | activation, % (concentration not given with the values) | D(2) dopamine receptor (Homo sapiens), P14416 | DiscoveRx PathHunter D2 beta-arrestin, luminescence, 90 min; 100% = 57 uM dopamine signal; in the data active = activation above about 40%
# Target sequence (P14416 whole entry, looked up): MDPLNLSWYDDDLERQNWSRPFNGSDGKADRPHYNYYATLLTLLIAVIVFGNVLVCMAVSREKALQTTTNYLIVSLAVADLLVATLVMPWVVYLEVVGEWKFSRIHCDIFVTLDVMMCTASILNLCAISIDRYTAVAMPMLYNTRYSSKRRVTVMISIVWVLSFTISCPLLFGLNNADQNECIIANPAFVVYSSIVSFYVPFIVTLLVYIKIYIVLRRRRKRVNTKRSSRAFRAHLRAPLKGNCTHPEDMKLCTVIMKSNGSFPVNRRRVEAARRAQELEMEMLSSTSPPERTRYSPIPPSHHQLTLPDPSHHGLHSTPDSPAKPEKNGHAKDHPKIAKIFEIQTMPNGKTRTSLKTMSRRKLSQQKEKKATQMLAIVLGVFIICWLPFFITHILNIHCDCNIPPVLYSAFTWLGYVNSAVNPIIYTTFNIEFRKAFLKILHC
#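 DiscoveRx PathHunter D2 beta-arrestin cells (2,100/well) attached overnight, then compound-stimulated 90 min at 37 C in HBSS/10 mM HEPES/0.1% Tween-20 buffer; beta-galactosidase complementation read by luminescence after 1 h at ambient temperature. Dopamine 57 uM final (EC100) as control.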
# D2 antag – HTS Assay for Allosteric Antagonists of the Human D2 Dopamine Receptor: Primary Screen for Antagonists | AID 485344, 2010 | HEK293 TREx D2 cells, calcium flux, dopamine EC80 | inhibition, % at 10 µM | 340,000 compounds, 2% hits; in the data active = inhibition above about 30%; inactive = below that, where a call was filed; also: 0% is about no effect
#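 HEK293 T-REx D2 cells, tet-induced, calcium dye no-wash. Cpd pintool add, 180 s kinetic, then EC80 DA, 180 s kinetic. Ca flux read.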
# D2 PAM-1 – HTS Assay for Positive Allosteric Modulators of the Human D2 Dopamine Receptor: Primary Screen for Potentiators; AID 485347, 2010; 340,000 compounds, 0.34% hits; D(2) dopamine receptor (Homo sapiens), P14416; potentiation, % at 10 µM; HEK293 T-REx D2, calcium flux, EC20 dopamine potentiation;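 active = potentiation over 3 SD above the plate norm, cut at about 30% in these data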; also: 0% is about no effect
#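 Potentiation of an EC20 dopamine calcium response is measured in a force-coupled, tetracycline-inducible Hek293 Trex D2 line. Compound-only kinetic reads over 180 s flag agonists before dopamine addition.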
# D2 ag-2 – HTS Assay for Allosteric Agonists of the Human D2 Dopamine Receptor: Primary Screen for Agonists | activation, % at 2 µM | HEK293 T-REx D2 cells, calcium flux agonist mode | 340,000 compounds, 0.53% hits | D(2) dopamine receptor (Homo sapiens), P14416;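 active = activation over 3 SD above normal in the single-dose calcium agonist read, cut at about 30% in these data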; also: 0% is about no effect
#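 Tetracycline-induced HEK293 Trex cells with D2 receptor force-coupled to calcium signaling, plated overnight at 30 C and loaded with no-wash calcium dye. Calcium flux read kinetically for 180 s after compound addition; responses flag agonists.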
# D2 PAM-2 – Beta-Arrestin HTS for Positive Allosteric Modulators of the Human D2 Dopamine Receptor: Potentiators. D(2) dopamine receptor (Homo sapiens), P14416. DiscoveRx D2 beta-arrestin cells, luminescence, 90 min; 100% = 57 uM dopamine signal. potentiation, % (no concentration beside the values). 360,000 compounds, 0.23% hits. AID 624464, 2012; in the data active = potentiation above about 50%
#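 PathHunter D2 cells, attached overnight at 37 deg C, received compound in DMSO plus dopamine at EC20 (50 nM final) for 90 min at 37 deg C. Beta-arrestin recruitment was read as luminescence after 1 h with detection reagent at ambient temperature.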
# An asterisk follows results filed as active; ? = inconclusive; / = no result given. In the library only some 2.4% were active in any assay of this set; here they are far more common.
SMILES,D2 ag-1,D2 antag,D2 PAM-1,D2 ag-2,D2 PAM-2
CC1CCCN(S(=O)(=O)c2ccc(C(=O)NC(C)c3ccccc3)cc2)C1 (configuration not stated),-3,-15,3,0,-8
CN(C)S(=O)(=O)c1cccc(NC(=O)CNCC2CCCCC2)c1,4,55*,-24,0,-21
S=C(NCCc1ccccc1)N1CCN(C23CC4CC(CC(C4)C2)C3)CC1,-1,-9,10,0,-26
CC1CCN(c2c([N+](=O)[O-])nn(-c3ccc4c(c3)OCCO4)[n+]2[O-])CC1,10,-2,1,0,75*
O=C(COc1ccc(Br)cc1)N1CCN(c2ccccc2)CC1,-1,23,-15,0,15
O=C(CN1CCN(CCC(=O)Nc2ccccc2F)CC1)Nc1ccc(F)cc1,-3,15,-9,1,-21
Cc1cc(C)c(S(=O)(=O)N2CCN(C(=O)N(C)C)CC2)c(C)c1,-1,-5,32*,0,-6
CCOc1ccc(NC(=O)c2cc(C)nc3c2c(C)nn3-c2ccc(C)cc2)cc1,/,/,-13,0,/
CC(C)=N/N=c1\scc(C)n1Cc1ccco1,2,40*,8,1,7
Fc1ccc(N2CCN(c3nnnn3-c3ccccc3)CC2)cc1,0,50*,-17,-1,-11
Cc1cc(C(=O)N2CCN(S(=O)(=O)c3ccccc3C#N)CC2)c(C)o1,-4,23,20,0,-4
CCOC(=O)c1ccc(NC(=O)c2ccc3c(c2)CCN3S(=O)(=O)c2ccc(Cl)cc2)cc1,/,/,3,/,/
CC(C)CCOP(=O)(c1ccc(N(C)C)cc1)C(O)c1ccc(Cl)cc1Cl (configuration not stated),40*,2,-2,1,-7
N#C/C(=C/c1ccc(N2CCOCC2)o1)C(=O)NC1CCCCC1,-19,5,5,18,-17
Oc1ccccc1N1CCN(C(c2ccccc2)c2ccccc2)CC1,-4,30*,-2,0,-3
CN(CC(=O)Nc1ccc(OC(F)(F)F)cc1)C(=O)/C=C/c1cc2c(cc1[N+](=O)[O-])OCO2,-3,80*,-22,0,-5
CNC(=O)c1ccc(-c2sc3nc(N4CCOCC4)c4c(c3c2N)CC(C)(C)OC4)o1,-1,41*,-2,-1,5
COc1ccccc1CN1CCCC(N2CCN(c3ccccc3OC)CC2)C1 (configuration not stated),-3,-6,-14,1,-3
CCOC(=O)/C(=C/C=C1\Sc2cc(C)c(C)cc2N1CC)C(C)=O,6,29,31*,84*,-12
Cc1ccc(NC(=O)CSc2nnc(-c3cnccn3)n2Cc2ccco2)cc1,-2,32*,-7,-4,-14
Cn1c(=O)c(=O)n(C)c2cc([N+](=O)[O-])c([N+](=O)[O-])cc21,?,14,7,2,54*
O=C(CN1c2cccc3cccc(c23)S1(=O)=O)Nc1c(F)c(F)c(F)c(F)c1F,5,/,/,/,-2
Cc1cc(C)c(S(=O)(=O)NCC(c2ccc(N(C)C)cc2)N2CCOCC2)c(C)c1 (configuration not stated),/,/,0,-1,/
COc1ccccc1NC(=O)N1CCCC1,0,33*,2,0,-5
COc1ccccc1N1CCN(CCC(=O)Nc2cccc(Cl)c2)CC1,-2,96*,-39,36*,-26
SMILES,D2 ag-1,D2 antag,D2 PAM-1,D2 ag-2,D2 PAM-2
CCOc1ccc(OCC(O)CN2CCc3ccccc3C2)cc1 (configuration not stated),-1,50*,-22,3,-9
COc1cccc(-c2c(C(=O)N/N=C(\C)c3ccco3)nnn2-c2nonc2N)c1,-2,9,9,9,-10
CC(=O)c1cccc(NC(=O)c2ccc3c(c2)CCCC3)c1,-4,33*,-30,0,-50
Cc1ccc(OC(C)C(=O)Nc2ccc(F)cc2)c([N+](=O)[O-])n1 (configuration not stated),-2,14,-20,-1,0
CCN(C/C=C/c1ccccc1OC)Cc1ccccc1,1,80*,-30,0,-26
COC(=O)c1scc(-c2ccc(C)cc2)c1S(=O)(=O)Nc1cc(Cl)ccc1C,/,/,-10,0,/
CC(=O)c1cccc(N(CC(=O)Nc2ccccc2F)S(C)(=O)=O)c1,-2,46*,-12,0,1
Cc1cc2ccccn2c1C(=O)c1ccc([N+](=O)[O-])o1,7,36*,2,0,28
Cc1nc2nc(NC(=O)C(C)C)[nH]n2c(=O)c1Cc1ccccc1,/,/,13,0,/
CCCn1c(NCc2ccccc2C)nc2ccccc21,/,/,-20,2,/
COc1cccc(CN(C)C(=O)c2ccc(S(=O)(=O)Nc3cccc(C)c3C)cc2)c1OC,1,/,/,/,-3
COc1cc(NC(=O)CCCn2c(=O)oc3ccccc32)cc(OC)c1,-1,/,/,/,-9
COC(=O)c1ccccc1OCCN1CCCCCC1,1,39*,-34,3,-17
Cn1c(=O)[nH]c(=O)c2c1ncn2CCN1CCOCC1,-1,38*,6,0,-18
C=CCNCCOc1ccccc1-c1ccccc1,-1,87*,-28,8,-39
CCCSCCCNC(=O)c1cc2c(s1)CS(=O)(=O)C2,-1,-5,0,0,5
Cc1ccc(S(=O)(=O)N2[C@@H](c3cccc(C)c3)C(C(=O)O)=C[C@H]2C(C)(C)C)cc1,-2,/,/,/,-3
COc1ccc2oc(C(=O)OCC(=O)N(C)C3CCS(=O)(=O)C3)c(C)c2c1 (configuration not stated),2,3,1,1,-1
COC(=O)COc1ccc(NC(=O)Cn2nc(-c3ccccc3)c3ccccc3c2=O)cc1,4,-3,7,0,-5
O=C(CCl)Nc1cccc(S(=O)(=O)NC2=NCCCCC2)c1,-1,/,/,/,-2
COc1ccc(NC(=O)C(NC(=O)c2ccc(C)cc2)c2ccccc2)cc1 (configuration not stated),-4,-8,1,0,-4
CN1CCN(CC(O)COc2ccccc2)CC1 (configuration not stated),-1,33*,8,0,-2
